Common to all, as to assay: DAPPL (digital affinity profiling via proximity ligation, sequencing); 10 mM Tris-HCl pH 7.5, 50 mM NaCl, 1 mM DTT, 4% glycerol, room temperature, 30 min; GST-TFs on glutathione beads, 16-mer random dsDNA library, 0.1% formaldehyde crosslink after washing; high values mean tight binding
For one experiment, the target named is T1, FLI1 (Homo sapiens, UniProt Q01543 1-452).
T1 sequence: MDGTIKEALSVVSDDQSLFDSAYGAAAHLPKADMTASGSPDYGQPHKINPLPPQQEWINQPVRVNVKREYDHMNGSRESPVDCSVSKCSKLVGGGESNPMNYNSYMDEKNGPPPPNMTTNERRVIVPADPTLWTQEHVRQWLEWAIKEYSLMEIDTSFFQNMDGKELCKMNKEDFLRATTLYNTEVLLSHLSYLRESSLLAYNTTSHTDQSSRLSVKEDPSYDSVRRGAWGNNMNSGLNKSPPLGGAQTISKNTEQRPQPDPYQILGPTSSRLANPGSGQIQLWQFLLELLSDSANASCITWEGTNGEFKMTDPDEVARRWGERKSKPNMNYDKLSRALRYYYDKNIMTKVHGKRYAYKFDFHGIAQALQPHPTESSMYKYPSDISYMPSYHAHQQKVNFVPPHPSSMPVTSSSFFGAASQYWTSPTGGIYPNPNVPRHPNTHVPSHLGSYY
Particulars: protein: recombinant; tags: N-terminal GST; dsDNA, one strand shown. Put shortly: (§1)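 Human transcription factors were made in yeast as GST fusions, captured on glutathione beads and barcoded with DNA. With a tag-only sample included, the pool was incubated with 200 nmole of a random double-stranded 16-mer DNA library in Tris/NaCl/DTT/glycerol buffer at room temperature for 30 min, then crosslinked with 0.1% formaldehyde after washing, ligated by proximity, amplified and sequenced. For binding signal, each hexamer's read frequency for a factor is divided by its frequency for the tag-only sample.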

Another experiment concerns the target T2, ELK1 (Homo sapiens, UniProt P19419 1-428).
T2 sequence: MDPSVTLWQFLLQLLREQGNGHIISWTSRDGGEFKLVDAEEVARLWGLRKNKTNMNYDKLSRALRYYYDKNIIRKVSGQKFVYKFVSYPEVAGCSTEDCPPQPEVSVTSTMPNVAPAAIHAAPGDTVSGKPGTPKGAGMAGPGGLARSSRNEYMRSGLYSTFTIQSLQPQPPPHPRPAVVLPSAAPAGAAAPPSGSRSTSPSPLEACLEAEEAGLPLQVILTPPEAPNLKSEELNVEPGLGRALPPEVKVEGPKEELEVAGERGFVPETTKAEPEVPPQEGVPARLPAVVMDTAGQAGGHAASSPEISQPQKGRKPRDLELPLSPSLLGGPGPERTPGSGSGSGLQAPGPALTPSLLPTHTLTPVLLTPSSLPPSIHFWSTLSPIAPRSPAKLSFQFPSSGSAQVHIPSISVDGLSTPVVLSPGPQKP
Particulars: protein: recombinant; tags: N-terminal GST; dsDNA, one strand shown. The essentials: as §1

For a further experiment, the target named is T3, GABPA (Homo sapiens, UniProt Q06546 1-454).
T3 sequence: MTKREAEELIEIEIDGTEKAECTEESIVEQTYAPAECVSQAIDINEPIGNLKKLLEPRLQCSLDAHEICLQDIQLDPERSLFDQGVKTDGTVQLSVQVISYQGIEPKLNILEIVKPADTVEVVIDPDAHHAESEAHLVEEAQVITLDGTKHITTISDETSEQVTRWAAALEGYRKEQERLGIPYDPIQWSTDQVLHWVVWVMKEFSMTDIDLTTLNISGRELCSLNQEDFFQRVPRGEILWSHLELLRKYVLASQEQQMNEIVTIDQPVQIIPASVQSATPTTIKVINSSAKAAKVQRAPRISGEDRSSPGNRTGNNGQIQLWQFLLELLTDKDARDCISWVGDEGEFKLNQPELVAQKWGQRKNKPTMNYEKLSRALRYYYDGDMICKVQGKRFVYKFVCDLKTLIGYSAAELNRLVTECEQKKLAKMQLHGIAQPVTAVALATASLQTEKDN
Particulars: protein: recombinant; tags: N-terminal GST; dsDNA, one strand shown. The essentials:
as §1

A further experiment addresses T4, ERG (Homo sapiens, UniProt P11308 1-479).
T4 sequence: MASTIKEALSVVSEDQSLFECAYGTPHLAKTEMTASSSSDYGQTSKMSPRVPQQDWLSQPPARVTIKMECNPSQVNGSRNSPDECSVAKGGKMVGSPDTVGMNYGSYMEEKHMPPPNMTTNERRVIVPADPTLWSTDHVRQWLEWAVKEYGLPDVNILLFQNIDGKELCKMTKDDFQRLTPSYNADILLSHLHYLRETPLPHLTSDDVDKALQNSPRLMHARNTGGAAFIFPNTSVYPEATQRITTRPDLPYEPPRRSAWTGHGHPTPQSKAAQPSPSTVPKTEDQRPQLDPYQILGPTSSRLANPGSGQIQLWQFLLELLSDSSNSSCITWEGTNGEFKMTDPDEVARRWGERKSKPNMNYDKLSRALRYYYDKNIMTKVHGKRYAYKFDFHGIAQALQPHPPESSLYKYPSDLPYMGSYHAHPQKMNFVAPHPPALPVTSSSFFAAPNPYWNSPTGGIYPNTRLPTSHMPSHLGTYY
The following applies: protein: recombinant; tags: N-terminal GST; dsDNA, one strand shown. Put shortly: as §1

Another experiment addresses ELF1 (Homo sapiens, UniProt P32519 1-619). The following applies: protein: recombinant; tags: N-terminal GST; dsDNA, one strand shown. Put shortly: as §1
The next experiment concerns the target T5, EHF (Homo sapiens, UniProt Q9NZC4 1-300).
T5 sequence: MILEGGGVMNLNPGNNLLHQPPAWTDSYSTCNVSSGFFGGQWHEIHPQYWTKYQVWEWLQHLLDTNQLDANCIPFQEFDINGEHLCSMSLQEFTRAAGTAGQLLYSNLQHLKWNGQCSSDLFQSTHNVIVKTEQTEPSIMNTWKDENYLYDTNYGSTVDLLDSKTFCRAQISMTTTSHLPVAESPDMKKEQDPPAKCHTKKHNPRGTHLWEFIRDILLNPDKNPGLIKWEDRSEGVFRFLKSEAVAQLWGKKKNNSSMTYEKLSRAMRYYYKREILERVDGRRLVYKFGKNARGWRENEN
The following applies: protein: recombinant; tags: N-terminal GST; dsDNA, one strand shown. The essentials: as §1

A further experiment addresses SPI1 (Homo sapiens, UniProt P17947 1-270). Particulars: protein: recombinant; tags: N-terminal GST; dsDNA, one strand shown. The essentials:
as §1

In another experiment the target is SPIB (Homo sapiens, UniProt Q01892 1-262). Particulars: protein: recombinant; tags: N-terminal GST; dsDNA, one strand shown. The essentials:
as §1

The next experiment concerns the target T6, ELK3 (Homo sapiens, UniProt P41970 1-407).
T6 sequence: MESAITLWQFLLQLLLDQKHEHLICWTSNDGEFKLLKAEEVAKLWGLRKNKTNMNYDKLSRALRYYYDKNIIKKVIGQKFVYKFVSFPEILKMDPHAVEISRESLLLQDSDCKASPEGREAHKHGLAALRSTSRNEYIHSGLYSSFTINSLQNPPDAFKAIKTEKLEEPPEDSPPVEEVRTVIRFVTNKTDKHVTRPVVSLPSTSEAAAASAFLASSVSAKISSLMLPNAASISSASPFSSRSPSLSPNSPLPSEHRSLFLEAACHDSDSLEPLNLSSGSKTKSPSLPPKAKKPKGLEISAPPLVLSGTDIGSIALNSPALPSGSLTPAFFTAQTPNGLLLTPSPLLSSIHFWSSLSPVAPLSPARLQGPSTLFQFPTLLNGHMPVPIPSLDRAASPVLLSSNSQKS
Particulars: protein: recombinant; tags: N-terminal GST; dsDNA, one strand shown. Put shortly:
as §1

The next experiment deals with T7, FEV (Homo sapiens, UniProt Q99581 1-238).
T7 sequence: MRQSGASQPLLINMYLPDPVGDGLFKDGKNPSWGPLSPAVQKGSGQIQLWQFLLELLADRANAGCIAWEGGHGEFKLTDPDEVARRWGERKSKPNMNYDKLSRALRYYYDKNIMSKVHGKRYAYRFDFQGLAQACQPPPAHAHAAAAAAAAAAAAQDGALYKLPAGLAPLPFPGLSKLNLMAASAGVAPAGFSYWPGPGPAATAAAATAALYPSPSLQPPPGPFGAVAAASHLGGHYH
Particulars: protein: recombinant; tags: N-terminal GST; dsDNA, one strand shown. The essentials: as §1

The target in a further experiment is ETV5 (Homo sapiens, UniProt P41161 1-510). The following applies: protein: recombinant; tags: N-terminal GST; dsDNA, one strand shown. Put shortly:
as §1

The target in the next experiment is HSF1 (Homo sapiens, UniProt Q00613 1-529). The following applies: protein: recombinant; tags: N-terminal GST; chain copies: 3; dsDNA, one strand shown. The essentials: as §1
Sequence of HSF1 (Q00613 whole entry): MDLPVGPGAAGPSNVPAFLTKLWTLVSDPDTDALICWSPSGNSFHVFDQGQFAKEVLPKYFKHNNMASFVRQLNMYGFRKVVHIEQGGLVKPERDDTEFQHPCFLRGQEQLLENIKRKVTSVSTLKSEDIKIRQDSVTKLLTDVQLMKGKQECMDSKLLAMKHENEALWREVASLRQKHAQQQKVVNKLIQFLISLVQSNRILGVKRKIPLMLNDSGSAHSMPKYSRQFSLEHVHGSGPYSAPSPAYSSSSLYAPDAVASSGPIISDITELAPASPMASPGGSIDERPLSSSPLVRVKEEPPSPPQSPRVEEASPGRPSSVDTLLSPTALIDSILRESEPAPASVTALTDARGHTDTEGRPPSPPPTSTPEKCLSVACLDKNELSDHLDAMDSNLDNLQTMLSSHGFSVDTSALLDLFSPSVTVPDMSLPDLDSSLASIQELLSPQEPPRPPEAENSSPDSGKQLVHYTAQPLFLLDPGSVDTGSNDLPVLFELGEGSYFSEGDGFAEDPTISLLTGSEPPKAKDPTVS
For a further experiment, the target named is T8, SPIC (Homo sapiens, UniProt Q8N5J4 1-248).
T8 sequence: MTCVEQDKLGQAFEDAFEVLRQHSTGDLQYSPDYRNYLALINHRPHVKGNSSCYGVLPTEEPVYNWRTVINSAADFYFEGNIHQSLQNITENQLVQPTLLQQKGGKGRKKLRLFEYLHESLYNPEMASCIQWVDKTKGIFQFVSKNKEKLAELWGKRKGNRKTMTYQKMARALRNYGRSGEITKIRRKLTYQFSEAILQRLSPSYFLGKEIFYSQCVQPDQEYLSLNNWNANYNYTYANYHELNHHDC
Particulars: protein: recombinant; tags: N-terminal GST; dsDNA, one strand shown. The essentials:
as §1

Another experiment deals with ELF4 (Homo sapiens, UniProt Q99607 1-663). The following applies: protein: recombinant; tags: N-terminal GST; dsDNA, one strand shown. The essentials: as §1
Sequence of ELF4 (Q99607 whole entry): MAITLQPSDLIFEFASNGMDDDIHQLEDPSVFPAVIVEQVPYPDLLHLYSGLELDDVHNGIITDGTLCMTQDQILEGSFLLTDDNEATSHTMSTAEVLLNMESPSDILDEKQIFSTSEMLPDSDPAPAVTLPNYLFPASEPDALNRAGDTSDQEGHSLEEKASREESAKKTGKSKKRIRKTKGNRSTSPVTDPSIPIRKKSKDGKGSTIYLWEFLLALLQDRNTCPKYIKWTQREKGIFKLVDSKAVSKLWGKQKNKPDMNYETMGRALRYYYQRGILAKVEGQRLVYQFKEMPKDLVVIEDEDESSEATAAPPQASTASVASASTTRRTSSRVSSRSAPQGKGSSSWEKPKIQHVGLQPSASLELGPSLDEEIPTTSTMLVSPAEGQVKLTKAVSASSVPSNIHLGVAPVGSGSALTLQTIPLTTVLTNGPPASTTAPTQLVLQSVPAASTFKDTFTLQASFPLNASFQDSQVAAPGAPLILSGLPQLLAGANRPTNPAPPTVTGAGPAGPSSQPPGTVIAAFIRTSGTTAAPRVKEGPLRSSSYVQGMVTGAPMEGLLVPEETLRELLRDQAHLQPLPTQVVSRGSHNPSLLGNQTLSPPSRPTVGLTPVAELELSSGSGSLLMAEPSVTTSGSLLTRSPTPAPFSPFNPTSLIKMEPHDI
A further experiment has as its target T9, ELK4 (Homo sapiens, UniProt P28324-2 1-405).
T9 sequence: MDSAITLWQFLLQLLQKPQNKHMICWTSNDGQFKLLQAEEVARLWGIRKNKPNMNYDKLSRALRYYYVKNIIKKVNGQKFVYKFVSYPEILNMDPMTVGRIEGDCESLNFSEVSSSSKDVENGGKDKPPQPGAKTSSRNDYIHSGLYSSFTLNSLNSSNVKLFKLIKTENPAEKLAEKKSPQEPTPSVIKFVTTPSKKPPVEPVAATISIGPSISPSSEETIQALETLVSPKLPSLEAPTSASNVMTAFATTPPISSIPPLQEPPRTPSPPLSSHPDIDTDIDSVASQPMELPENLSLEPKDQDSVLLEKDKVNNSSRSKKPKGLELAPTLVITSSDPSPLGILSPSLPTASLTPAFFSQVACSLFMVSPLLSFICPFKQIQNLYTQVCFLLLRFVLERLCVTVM
Particulars: protein: recombinant; tags: N-terminal GST; dsDNA, one strand shown. The essentials: as §1

The next experiment has as its target T10, ETV2 (Homo sapiens, UniProt O00321 1-342).
T10 sequence: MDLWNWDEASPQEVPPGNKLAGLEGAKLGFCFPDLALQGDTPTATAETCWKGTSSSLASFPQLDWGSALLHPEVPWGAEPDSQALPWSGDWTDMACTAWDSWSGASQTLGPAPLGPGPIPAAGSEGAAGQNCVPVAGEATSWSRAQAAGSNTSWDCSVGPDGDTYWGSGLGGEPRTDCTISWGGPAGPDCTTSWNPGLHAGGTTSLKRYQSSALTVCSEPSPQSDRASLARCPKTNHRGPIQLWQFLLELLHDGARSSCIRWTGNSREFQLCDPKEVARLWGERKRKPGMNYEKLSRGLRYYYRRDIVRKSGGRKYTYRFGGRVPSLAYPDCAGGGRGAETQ
The following applies: protein: recombinant; tags: N-terminal GST; dsDNA, one strand shown. The essentials: as §1

Another experiment has as its target T11, ELF3 (Homo sapiens, UniProt P78545 1-371).
T11 sequence: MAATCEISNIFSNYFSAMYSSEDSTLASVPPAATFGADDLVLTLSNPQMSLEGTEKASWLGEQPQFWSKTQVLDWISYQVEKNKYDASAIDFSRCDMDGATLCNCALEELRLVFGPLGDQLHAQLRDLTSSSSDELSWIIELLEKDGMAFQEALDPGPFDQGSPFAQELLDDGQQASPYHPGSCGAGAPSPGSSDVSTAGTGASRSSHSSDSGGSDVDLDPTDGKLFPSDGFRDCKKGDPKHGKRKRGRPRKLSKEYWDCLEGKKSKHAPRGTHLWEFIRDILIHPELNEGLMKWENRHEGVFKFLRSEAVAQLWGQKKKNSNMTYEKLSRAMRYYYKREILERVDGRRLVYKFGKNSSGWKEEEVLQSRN
The following applies: protein: recombinant; tags: N-terminal GST; dsDNA, one strand shown. Put shortly:
as §1

The next experiment deals with CRX (Homo sapiens, UniProt O43186 1-299). The following applies: protein: recombinant; tags: N-terminal GST; dsDNA, one strand shown. The essentials: as §1
Sequence of CRX (O43186 whole entry): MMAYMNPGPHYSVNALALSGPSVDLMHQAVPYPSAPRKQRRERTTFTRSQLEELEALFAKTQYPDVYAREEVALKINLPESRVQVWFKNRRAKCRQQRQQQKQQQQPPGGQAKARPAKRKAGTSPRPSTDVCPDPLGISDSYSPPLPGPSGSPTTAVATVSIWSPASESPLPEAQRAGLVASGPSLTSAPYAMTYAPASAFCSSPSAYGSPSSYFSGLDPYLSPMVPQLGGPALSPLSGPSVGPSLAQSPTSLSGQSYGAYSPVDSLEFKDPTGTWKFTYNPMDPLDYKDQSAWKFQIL
In the next experiment the target is ETV1 (Homo sapiens, UniProt P50549 1-477). The following applies: protein: recombinant; tags: N-terminal GST; dsDNA, one strand shown. Put shortly: as §1
Sequence of ETV1 (P50549 whole entry): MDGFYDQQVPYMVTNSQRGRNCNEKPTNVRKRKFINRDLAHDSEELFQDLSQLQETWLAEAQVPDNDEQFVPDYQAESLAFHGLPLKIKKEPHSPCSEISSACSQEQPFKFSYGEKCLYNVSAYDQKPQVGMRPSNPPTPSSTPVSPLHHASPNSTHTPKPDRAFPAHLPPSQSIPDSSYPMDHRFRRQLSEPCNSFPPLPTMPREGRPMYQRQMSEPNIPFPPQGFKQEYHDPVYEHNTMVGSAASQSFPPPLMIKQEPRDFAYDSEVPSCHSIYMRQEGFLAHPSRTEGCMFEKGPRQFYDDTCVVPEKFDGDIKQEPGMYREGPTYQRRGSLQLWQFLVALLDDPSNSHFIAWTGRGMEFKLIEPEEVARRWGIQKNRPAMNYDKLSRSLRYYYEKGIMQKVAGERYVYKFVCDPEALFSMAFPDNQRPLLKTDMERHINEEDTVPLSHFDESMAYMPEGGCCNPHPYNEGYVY

Sequence of ELF1 (P32519 whole entry): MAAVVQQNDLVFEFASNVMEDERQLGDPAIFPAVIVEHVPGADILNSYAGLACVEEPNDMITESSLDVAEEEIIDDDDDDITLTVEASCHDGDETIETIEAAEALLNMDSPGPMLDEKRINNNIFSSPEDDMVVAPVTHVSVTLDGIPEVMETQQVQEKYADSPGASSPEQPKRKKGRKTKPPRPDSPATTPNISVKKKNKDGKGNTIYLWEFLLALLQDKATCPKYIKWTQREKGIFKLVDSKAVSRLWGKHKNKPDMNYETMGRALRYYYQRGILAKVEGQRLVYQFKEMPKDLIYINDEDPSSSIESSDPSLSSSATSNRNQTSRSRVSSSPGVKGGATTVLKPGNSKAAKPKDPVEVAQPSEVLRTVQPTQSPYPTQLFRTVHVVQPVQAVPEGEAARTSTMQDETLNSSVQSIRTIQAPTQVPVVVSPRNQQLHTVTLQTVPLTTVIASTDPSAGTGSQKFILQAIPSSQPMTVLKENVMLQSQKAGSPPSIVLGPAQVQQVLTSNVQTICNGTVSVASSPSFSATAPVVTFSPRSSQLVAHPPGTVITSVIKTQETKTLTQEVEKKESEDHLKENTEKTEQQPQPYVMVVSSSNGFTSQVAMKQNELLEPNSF
Sequence of SPIB (Q01892 whole entry): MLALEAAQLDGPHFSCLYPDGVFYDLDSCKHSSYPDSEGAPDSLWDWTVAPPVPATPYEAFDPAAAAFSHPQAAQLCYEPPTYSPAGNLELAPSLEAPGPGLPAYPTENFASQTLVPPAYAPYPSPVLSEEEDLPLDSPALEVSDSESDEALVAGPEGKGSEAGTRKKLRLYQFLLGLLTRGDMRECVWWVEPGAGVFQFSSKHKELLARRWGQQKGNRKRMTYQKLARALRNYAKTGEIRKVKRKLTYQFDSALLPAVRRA
Sequence of ETV5 (P41161 whole entry): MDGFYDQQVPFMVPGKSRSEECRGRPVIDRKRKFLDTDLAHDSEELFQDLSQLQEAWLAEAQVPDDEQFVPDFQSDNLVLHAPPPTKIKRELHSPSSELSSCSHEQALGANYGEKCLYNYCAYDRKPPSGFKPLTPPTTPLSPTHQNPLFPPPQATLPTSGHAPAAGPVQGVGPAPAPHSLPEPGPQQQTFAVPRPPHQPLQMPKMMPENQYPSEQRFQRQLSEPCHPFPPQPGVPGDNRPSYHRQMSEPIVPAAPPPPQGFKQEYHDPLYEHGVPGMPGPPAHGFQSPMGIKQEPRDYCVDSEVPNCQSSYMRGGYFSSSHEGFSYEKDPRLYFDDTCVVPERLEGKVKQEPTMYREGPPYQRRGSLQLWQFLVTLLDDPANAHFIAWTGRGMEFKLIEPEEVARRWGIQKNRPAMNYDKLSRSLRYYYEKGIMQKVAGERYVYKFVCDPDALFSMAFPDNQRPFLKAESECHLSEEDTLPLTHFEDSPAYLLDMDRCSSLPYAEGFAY

For the sequence TAAATC, the binding signal in the experiment with FLI1 is 1.15 fold enrichment (6-mer frequency, TF over GST control); in the experiment with ELK1 it was 1.28 fold enrichment (6-mer frequency, TF over GST control); with GABPA, 1.24 fold enrichment (6-mer frequency, TF over GST control); in the experiment with ERG, 1.2 fold enrichment (6-mer frequency, TF over GST control); in the experiment with ELF1, 1.23 fold enrichment (6-mer frequency, TF over GST control); with EHF, 1.17 fold enrichment (6-mer frequency, TF over GST control). The binding signal in the experiment with SPI1 was 1.21 fold enrichment (6-mer frequency, TF over GST control); with SPIB, 1.12 fold enrichment (6-mer frequency, TF over GST control); in the experiment with ELK3, 1.35 fold enrichment (6-mer frequency, TF over GST control); in the experiment with FEV, 1.21 fold enrichment (6-mer frequency, TF over GST control); in the experiment with ETV5 it was 1.23 fold enrichment (6-mer frequency, TF over GST control); in the experiment with HSF1 it was 1.9 fold enrichment (6-mer frequency, TF over GST control). The binding signal with SPIC was 1.2 fold enrichment (6-mer frequency, TF over GST control); with ELF4, 1.3 fold enrichment (6-mer frequency, TF over GST control); in the experiment with ELK4, 1.27 fold enrichment (6-mer frequency, TF over GST control); with ETV2, 1.12 fold enrichment (6-mer frequency, TF over GST control); in the experiment with ELF3, 1.2 fold enrichment (6-mer frequency, TF over GST control); with CRX, 2.81 fold enrichment (6-mer frequency, TF over GST control). The binding signal with ETV1 was 1.26 fold enrichment (6-mer frequency, TF over GST control).

(Values after article PMC7862700, “An all-to-all approach to the identification of sequence-specific readers for epigenetic DNA modifications on cytosine”.)
